Screens (PubChem BioAssay)
Pf growth 96h: inhibits malaria parasite growth, 96 h; Potency, µM (top dose mostly 28.7 µM), most hits filed as inhibitors; AID 504834; 320,000 compounds, 6.9% hits; P. falciparum luciferase reporter growth, 96 h
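Two parasite generations (96 h, 37 C, 5% CO2) of compound exposure in infected erythrocytes (0.05% parasitemia, 2% hematocrit). Luciferase-reporter P. falciparum; decreased luminescence indicates inhibited growth, aimed at apicoplast-acting delayed death.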
AMA1 RON2 block: AMA1-RON2 (P. falciparum) interaction inhibition. AID 720542. Potency, µM (doses to about 58.2 µM), actives largely listed as inhibitors. 360,000 compounds, 0.2% hits. AlphaScreen AMA1-biotinylated RON2 peptide binding; note: nearly all actives have a fitted effect of over 45% in size
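AMA1 (3D7) with his tag at 25 nM final met compounds first, then biotinylated RON2 peptide at 25 nM; detection used donor plus acceptor beads, 10 µg/mL apiece, read by AlphaScreen after 30 min at room temperature.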
SARS PLpro yeast: SARS-CoV PLP inhibition in yeast; 330,000 compounds, 0.19% hits; Potency, µM (highest dose often 32.9 µM), usual class: activators; S. cerevisiae expressing SARS-CoV PLpro, growth rescue; calls by dose curve; note: nearly all actives have a fitted effect of over 55% in size
Cycloheximide cs: counter-screen for Shiga toxin inhibitors: cycloheximide protein synthesis inhibition | cell reporter, cycloheximide protein synthesis inhibition counterscreen | max response, % | 300,000 compounds, 12% hits; in the data active = max response mostly above about 13%, no sharp cut-off; inactive = mostly below about 14%; note: read at 38.3 µM for the half of the compounds with a filed dose
Shiga inhibitor: inhibitors of Shiga toxin in Vero cells. Vero cells, Shiga toxin protein synthesis inhibition reporter. 290,000 compounds, 9.2% hits. AID 2315. inhibition, % at 38.7 µM; in the data active = inhibition mostly above about 28%, no sharp cut-off; inactive = mostly below about 43%
Pf growth 48h: P. falciparum growth inhibition at 48 hours (one generation); P. falciparum luciferase growth in erythrocytes, 48 h; Potency, µM (titrated, usually from 28.7 µM), hits mostly inhibitors; 310,000 compounds, 5.9% hits; AID 504832
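Here the parasites carry a stable luciferase gene and grow inside erythrocytes in Albumax-based RPMI medium with compound for one erythrocytic cycle. Activity is scored as loss of luminescent signal.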
Numbers stand for hits; i = inactive; ? = inconclusive; nt = no result shown; [ ] = dose if it differs, or a comment. Most compounds without a hit are left out; they make up all but 19% or so of the library. Unless noted, calls come from the whole dose curve; as a rule, active = well fitted curve in the direction sought with a large enough effect; inconclusive = small, poorly fitted or top-dose-only effect, or another doubt; inactive = no such curve, though single readings can be large; an effect the other way counts as inactive or inconclusive.

SMILES	Pf growth 96h	AMA1 RON2 block	SARS PLpro yeast	Cycloheximide cs	Shiga inhibitor	Pf growth 48h
Cc1cc(Nc2cccc(C(=O)O)c2)n2ncnc2n1	i	i	i	13.5	19.3	i
CCc1sc(N(C(=O)Cc2ccccc2)c2ccccc2F)nc1-c1ccc(C)cc1	10µM	i	i	i	i	?
Cc1cc(=O)[nH]c(N/N=C/c2cccs2)n1	i	i	i	23.3	i	i
CC(=O)Nc1ccccc1C(=O)OCC(=O)c1ccc2ccccc2c1	i	i	i	28	76	i
C[C@@]12CCC=C[C@H]1[C@H](c1ccc3ccccc3c1)N(Cc1ccccc1)C2=O	9.3µM	i	i	i	i	?
CCCCSCc1nc2ccccn2c1Br	?	i	i	31	56	?
CCN1CCN(c2ncc(C(=O)N3CCCc4ccccc43)c3ccccc23)CC1	12µM	i	i	i	i	?
O=C(CSc1ccc(-c2cccnc2)nn1)Nc1ccc(F)cc1F	?	i	i	i	i	i
CCOC(=O)c1c(CN(C)C)n(-c2ccc(C)cc2)c2cc(Br)c(O)cc12	0.33µM	i	i	i	i	0.74µM
Cc1ccc(C)c(C(=O)Nc2nc3ccccc3[nH]2)c1	i	i	i	i	61	i
Cc1[nH]c2ccccc2c1-c1csc(N)n1	i	i	i	i	i	i
COc1ccc2c(c1)CC/C(=C\C=C\c1ccccc1)C2=O	?	i	i	25	44	?
c1ccc(SCCOCCN2CCOCC2)cc1	i	i	i	14.8	i	i
Cc1nn(C(=O)c2ccc3c(c2)OCO3)c(N)c1-c1ccccc1	i	i	i	39	76	i
COc1cc(C2Nc3ccc4ncccc4c3C3=C2C(=O)CCC3)ccc1O (stereo not drawn)	?	i	i	21	i	?
COc1ccc(-c2ccc3c(c2)C2CC3CCN2C(=O)OCc2ccccc2)cc1 (stereo not drawn)	nt	i	nt	nt	nt	nt
C#CCOCCOCCOCCNc1nc(N2CCN(C(=O)[C@H](CCCCN)n3cc([C@@H](N)C(C)CC)nn3)CC2)nc(N2CCN(C(=O)[C@H](CCCCN)n3cc([C@@H](N)CC(C)C)nn3)CC2)n1 (stereo partly drawn)	i	i	i	i	i	i
COc1cccc(C2=NOC(C(=O)N3CCc4ccccc4C3)C2)c1 (stereo not drawn)	?	i	i	12	26	i
COc1cc(OC)c2ccc(=O)oc2c1C(CCN1CCCC(C)C1)c1ccc(N(C)C)cc1 (stereo not drawn)	?	?	i	i	i	?
O=C(O)c1ccc(N2C(=O)CC(N3CCN(c4cccc(Cl)c4)CC3)C2=O)cc1 (stereo not drawn)	?	i	i	9.7	nt	i
CCn1c(SCc2nc(-c3ccccc3)no2)nnc1-c1ccco1	?	i	i	i	i	?
O=C(OC(C(=O)Nc1cccc(C(F)(F)F)c1)c1ccccc1)C1CCCCC1 (stereo not drawn)	6.57µM	i	i	i	i	?
CCOc1ncccc1C(=O)OCC(=O)c1cc(OC)c(OC)c(OC)c1	i	i	i	i	i	i
Cc1ccc(-c2ccc(=O)n(Cc3cccc(Br)c3)n2)cc1	?	i	i	i	i	i
N=c1c(C(=O)NCc2ccco2)cc2c(=O)n3ccccc3nc2n1CCc1ccccc1	nt	i	i	i	i	0.93µM
SMILES	Pf growth 96h	AMA1 RON2 block	SARS PLpro yeast	Cycloheximide cs	Shiga inhibitor	Pf growth 48h
CCOc1cc(O)c(-c2[nH]ncc2-c2nc(C)cs2)cc1CC	?	i	i	i	i	15µM
O=C1S/C(=C\C=C\c2ccco2)C(=O)N1c1ccccc1	i	?	i	38	59	i
O=C(NC1CCCCCC1)C1CCC(=O)N(Cc2ccccc2F)C1 (stereo not drawn)	?	i	i	26.7	i	?
Cc1cccc(CN2[C@H](COC(=O)Nc3ccccc3)C=CS2(=O)=O)c1	nt	i	nt	nt	nt	nt
Cn1c(=O)c2ccccc2n(CC(=O)N2CCCc3ccccc32)c1=O	i	i	i	i	i	i
CCOC(=O)N1CCC(NC(=O)c2cc3c(-c4ccc(OC)c(OC)c4)nn(C)c3s2)CC1	9.28µM	i	i	i	i	?
C[n+]1c2n(c3ccccc31)N=C(c1ccc(-c3ccccc3)cc1)CS2	?	i	i	i	i	?
Cc1cccc(OCC(=O)Nc2nccs2)c1C	?	i	i	67	67	i
CN(CCCC(=O)NC1CC(C)(C)NC(C)(C)C1)S(=O)(=O)c1ccc([N+](=O)[O-])cc1	?	i	i	i	i	i
COc1ccc(OC)c(S(=O)(=O)NCc2nc3nc(C)cc(C)n3n2)c1	13µM	i	i	i	i	i
CCN=C1SCC(=O)N1c1ccc(OC)cc1	nt	i	i	i	i	i
CCCCN(C(=O)Cc1cccc(F)c1)c1c(N)n(CCC)c(=O)[nH]c1=O	i	i	i	i	i	i
CCCCOCCCNC(=O)CN1C(=O)c2ccccc2C1=O	i	i	i	i	i	nt
Cc1cc2c(cc1C)NC(c1c(C)n(C)n(-c3ccccc3)c1=O)C1=C(CC(C)(C)CC1=O)N2 (stereo not drawn)	10µM	i	i	19	39	?
Cc1ccc(OCC(=O)Nc2ccon2)c([N+](=O)[O-])c1	i	i	i	41.8	84.0	i
Cc1ccc(C(=O)COC(=O)c2ccco2)cc1C	i	i	i	49.3	88.4	i
COc1ccc(OCC(=O)Nc2ccc3nc(C)sc3c2)cc1	i	i	i	i	i	i
O=C(CSc1nnc(SCc2cccc3ccccc23)s1)c1ccc2c(c1)OCO2	?	i	i	13.7	i	i
C=CCNc1ncnc2c1[nH]c1ccc(C)cc12	?	i	i	43.5	79.4	?
CSc1ncc(C(=O)Nc2ccc(C(C)=O)cc2)c(-c2ccccc2)n1	?	i	i	40.6	51.4	i
COc1ccccc1N1CCN(C(=O)c2cccc(N3C(=O)NC4CC3(C)Oc3ccccc34)c2)CC1 (stereo not drawn)	i	i	i	i	i	12µM
O=C(CCCCCN1C(=O)c2ccccc2C1=O)Nc1ccc2c(c1)OCCO2	nt	i	i	i	i	i
O=C(NCc1ccc(F)cc1Cl)C1CCN(S(=O)(=O)N2CCCCC2)CC1	3.3µM	i	i	i	i	i
O=C(Cc1noc2ccccc12)Nc1ccc(Cl)cc1	i	i	i	35	i	i
CC(C)Cn1c(N)c(C(=O)CSc2ccccc2)c(=O)n(C)c1=O	i	i	i	i	i	i
SMILES	Pf growth 96h	AMA1 RON2 block	SARS PLpro yeast	Cycloheximide cs	Shiga inhibitor	Pf growth 48h
O=C(Nc1ccc(F)c(Cl)c1)c1cncs1	i	i	i	i	i	i
Cc1cccc(NC(=O)CSCC(=O)Nc2sccc2C#N)c1	i	i	i	nt	nt	?
O=Cc1ccc(OCc2nnsc2Cl)cc1	i	i	i	i	i	?
Cc1cccc(C)c1OCCCN1CCCC1	i	i	i	i	i	nt
O[C@H]1C[C@H](c2ccccc2)N(CC2CCCCC2)C[C@@H]1n1cc(C2CC2)nn1	nt	i	nt	nt	nt	nt
Cc1cnc(C(=O)O)cn1	i	nt	nt	nt	nt	i
COc1ccc(C(=O)NC(=S)Nc2ccc(N3CCOCC3)c(Cl)c2)cc1[N+](=O)[O-]	?	i	i	i	i	?
Nc1nc(-c2ccco2)nn1S(=O)(=O)c1ccccc1	i	i	i	i	i	i
